Laboratory results reported in PubChem BioAssay AID1745848 (National Center for Advancing Translational Sciences (NCATS), 2022).
The campaign covered roughly 2,100 compounds. About 940 (45%) were called active. About 48% were inconclusive and are not listed. Calls follow the shape of the dose curve; as a rule, active = well fitted inhibition curve with a large enough effect; inconclusive = small, poorly fitted or top-dose-only effect; inactive = no such curve, though single readings can be large or run the other way. The set was probably picked from earlier hits. The list shows a part of the results.

assay: Confirmatory qHTS for Inhibitors of ATXN expression; conditions: ATXN2-luciferase reporter cells, luminescence, 24 h; series mostly up to 11.5 µM; activity change, negative = inhibition: at the top concentration; also: nearly all actives have a fitted effect of over 65% in size;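 as to activity change, negative = inhibition: 0% = DMSO vehicle wells and -100% = medium-only wells without cells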
Procedure, shortened: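 Cells carrying ATXN2-luciferase reporter exposed 24 h at 37 C to compound. Viability then read by CellTiter-Fluor (25 uM GF-AFC, 30 min), followed by SteadyGlo luminescence; medium-only wells set 100% inhibition.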
Potency is read from the fitted curve at half-maximal effect.

Potency, active:
COc1cccc(CNc2nc3cc(-c4ccc(C(=O)N5CCN(C)CC5)cc4)sc3c(=O)n2C)c1 28.2 µM
Cc1cc(C)nc(/N=C(\N)Nc2ccc(C(C)C)cc2)n1 2.24 µM
CC(N)c1csc(NC(=O)c2cc(C(C)(C)C)nn2Cc2ccccc2)n1 (stereo not drawn) 3.16 µM
CCOC(=O)c1c(-c2ccccc2)oc2cc(CN(C)C)c(O)c(CN(C)C)c12 3.16 µM
CC1CC2(C)Oc3ccccc3CC2C(C)C1CNCCCN(C)C (stereo not drawn) 14.1 µM
CC1(C)Cc2c(c(N3CCOCC3)nc3sc4c(NN)ncnc4c23)CS1 8.91 µM
NC(c1csc(Nc2nccc(C(F)(F)F)n2)n1)C1CCCCC1 (stereo not drawn) 3.55 µM
CCCCC(=O)NC(c1ccccc1OC)c1ccc2cccnc2c1O (stereo not drawn) 2 µM
C=CCn1c(COc2ccccc2)nnc1SC(C)C(=O)N/N=C/c1cc(Cl)ccc1O (stereo not drawn) 3.98 µM
CC(=O)NC(c1ccco1)c1cc(Cl)c2cccnc2c1O (stereo not drawn) 3.16 µM
CCOC(=O)c1ccc2ncc(C(=O)OCC)c(Nc3ccc(N4CCOCC4)cc3)c2c1 3.98 µM
O=C(Nc1ccc(NC(=O)c2ccco2)cc1)c1ccc2c(c1)OCCO2 14.1 µM
Cc1[nH]c2ccccc2c1SCc1nnc(SCc2ccc(Cl)cc2)n1C 31.6 µM
CCCc1cc(=O)n2[nH]cc(-c3ccc(Cl)cc3)c2n1 2.82 µM
O=c1nc(N/N=C/c2ccccn2)cn[nH]1 28.2 µM
Nc1ccc(Oc2ccccc2-c2ccccc2)cc1 2 µM
CN(c1ccccc1)S(=O)(=O)c1cccc(NC(=O)c2cc(=O)c3ccccc3o2)c1 28.2 µM
O=C(N/N=C/c1ccc([N+](=O)[O-])s1)c1ccccc1 12.6 µM
S=C(NCCCN1CCOCC1)N1CCN(c2nc(-c3ccccc3)cs2)CC1 11.2 µM
O=C(N/N=C\c1c(O)ccc2ccccc12)c1cncc(Br)c1 0.251 µM
CC(=O)N1c2ccc(S(=O)(=O)N3CCC(C(=O)Nc4cccc(C(F)(F)F)c4)CC3)cc2CC1C (stereo not drawn) 14.1 µM
CCOc1ccccc1N1CCN(c2ncnc3scc(-c4ccc(OC)cc4)c23)CC1 28.2 µM
CN1CCN(C(c2ccc(C(F)(F)F)cc2)c2ccc3cccnc3c2O)CC1 (stereo not drawn) 7.94 µM
CC(Oc1ccc(F)cc1)C(=O)Nc1nc(-c2ccccn2)cs1 (stereo not drawn) 2.24 µM
CN(C)c1ccc(C(=O)N/N=C/c2cc(Br)cc(Br)c2O)cc1 1.41 µM
Cc1[nH]n(-c2cccc3ccccc23)c(=O)c1/C=N/NC(=O)c1cccc([N+](=O)[O-])c1 7.94 µM
O=C(N/N=C/c1ccccc1O)C1CC(=O)N(c2ccc(Cl)cc2)C1 (stereo not drawn) 1.41 µM
O=C(N/N=C/c1cc(O)ccc1Br)c1cccnc1 3.16 µM
CC(=O)Nc1ccc(Nc2c3ccccc3nc3ccccc23)cc1 3.55 µM
COc1ccc(C(=O)N/N=C/c2cc(Br)ccc2O)cc1OC 3.16 µM
O=C(CNC(=O)c1ccccc1Br)N/N=C/c1cc(Br)ccc1O 2 µM
COc1ccccc1C(CCNCc1ccccc1)c1ccc(OC(C)C)cc1 (stereo not drawn) 3.98 µM
COc1ccc2nc(C)cc(Nc3ccc(N4CCOCC4)cc3)c2c1 15.8 µM
O=C(N/N=C(\c1ccccc1)c1ccccn1)c1ccccc1Cl 3.55 µM
COc1ccc(Cc2nnc(N/N=C/c3ccccc3O)[nH]c2=O)cc1OC 1.58 µM
Cc1c(Cl)cccc1NC(=O)N1CCCN(c2nc(-c3ccccc3)ns2)CC1 10 µM
Cc1ccc(CN2CC(C(=O)Nc3ncc(C)s3)CC2=O)cc1 (stereo not drawn) 1.78 µM
O=C(N/N=C/c1sc(N2CCOCC2)nc1-c1ccccc1)c1ccccc1O 28.2 µM
NC(=O)c1cc([N+](=O)[O-])ccc1NCc1ccc(N)cc1 4.47 µM
Cc1ncc(CO)c(/C=N/Nc2ccc(C(F)(F)F)cn2)c1O 3.55 µM
Cc1ccc(-c2noc(CCCC(=O)NC3CCCC3)n2)cc1 7.94 µM
C=CCSc1nc2ccccc2n1C(=O)/C=C/c1ccc(OC)c(OC)c1 2.82 µM
Oc1c(C(c2ccccn2)N2CCC(Cc3ccccc3)CC2)cc(Cl)c2cccnc12 (stereo not drawn) 28.2 µM
COCC(C)n1c(C)cc(C(=O)COC(=O)c2cccn2C)c1C (stereo not drawn) 2.24 µM
Cc1cc(N/N=C/c2ccccc2[N+](=O)[O-])nc(-n2nc(C)cc2C)n1 3.16 µM
Cc1nc(C(F)(F)F)c(C(=O)N/N=C(\N)c2ccccn2)s1 14.1 µM
Cc1ccc2[nH]c(=O)c(CN(CCCN(C)C)C(=O)Nc3cccc(Cl)c3)cc2c1 22.4 µM
O=C(CNc1ccccc1)N/N=C/c1c(O)ccc2ccccc12 0.562 µM
CCOc1ccccc1NC(=O)CCCc1nc2ccccc2c(=O)[nH]1 2.51 µM
C/C(=N\N=C(N)N)c1ccc(Cl)cc1Cl 15.8 µM
Cc1ccc2ccc3cccnc3c2n1 4.47 µM
CCc1nnc(NC(=O)c2ccc(S(=O)(=O)N(C)Cc3ccccc3)cc2)o1 20 µM
O=C(N/N=C\c1c(O)ccc2ccccc12)c1ccc(Cn2cccn2)o1 0.708 µM

Activity change, negative = inhibition, inactive:
CC(O)(c1ccccc1)c1nc(-c2ccncc2)cs1 (stereo not drawn) 7.8%
O=C(Nc1cccc2cccnc12)c1csc(COCCO)n1 -22.5% [at 57.5 µM]
CCCC(=O)Nc1ccc2nc(SCC(=O)N3CCCC3)sc2c1 4.06% [at 57.5 µM]
CCCCC(=O)N(CCOC)c1nnc(-c2ccccc2C)s1 -18.9% [at 57.5 µM]
Cc1cc(NC(=O)CSc2nccn2-c2cccc(C)c2C)no1 -27%
COc1ccc(C2CC(c3ccccc3Cl)=NN2c2ccc(S(N)(=O)=O)cc2)cc1 (stereo not drawn) -25.8% [at 57.5 µM]
O=c1c(Cc2ccccc2)c(O)nc2n1CCS2 -7.22% [at 57.5 µM]
N#CCc1nc2ccccc2c(=O)[nH]1 -1.9% [at 57.5 µM]
CCCC(=O)Nc1c(C(=O)OCC)[nH]c2ccccc12 17.3%
CCOC(=O)C(NS(=O)(=O)c1ccc(C)cc1)(C(F)(F)F)P(=O)(OCC(C)C)OCC(C)C (stereo not drawn) -2.16%
